Experimental data from PubChem BioAssay.
Activity calls are given as the source filed them. The rule behind the calls is not given here.

Assay: circadian clock period modulators, cell-based, LOPAC library, luminescence reporter (AID 2774);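 note: values are relative to mean of DMSO wells on each plate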
Settings: circadian reporter cells, at 7 µM, actives lie on both sides

Period change, inactive:
Cc1ccc(OCC(O)C(C)NC(C)C)c2c1CCC2 (centres undefined) 0.02 h
COc1cc(OC)cc(C(CNc2ncnc3c2ncn3[C@@H]2O[C@H](CO)[C@H](O)C2O)c2ccccc2C)c1 (some centres undefined) -0.11 h
CCn1c(=O)c2[nH]c(-c3ccccc3)nc2n(CC)c1=O -0.165 h
CCCCN1CCC(COC(=O)c2cc(Cl)c(N)c3c2OCCO3)CC1 -0.095 h
COc1ccccc1NC(=O)Nc1nc(-c2cccnc2)nc2ccccc12 -0.005 h
CCN1CCC[C@H]1CNC(=O)c1c(OC)ccc(I)c1O 0.025 h
O=C(Nc1cc(C(=O)Nc2ccc(S(=O)(=O)O)cc2S(=O)(=O)O)cc(C(=O)Nc2ccc(S(=O)(=O)O)cc2S(=O)(=O)O)c1)Nc1cc(C(=O)Nc2ccc(S(=O)(=O)O)cc2S(=O)(=O)O)cc(C(=O)Nc2ccc(S(=O)(=O)O)cc2S(=O)(=O)O)c1 -0.05 h
Cc1ccccc1N1CCN(S(=O)(=O)C[C@]23CCC(CC2NC(=O)[C@@H](N)CCS(C)(=O)=O)C3(C)C)CC1 (some centres undefined) -0.06 h
O=C(Cc1ccc(Cl)c(Cl)c1)OCCN1CCCC1 -0.095 h
C[C@@H](NC(=O)/C(C#N)=C/c1ccc(O)c(O)c1)c1ccccc1 0.095 h
N#CC(Cc1ccc(O)c(O)c1)C(=O)N1CCc2ccccc21 (centres undefined) 0.025 h
CCn1cc(C(=O)O)c(=O)c2ccc(Cc3ccccc3)nc21 -0.035 h
NC(=NCc1ccc(Cl)c(Cl)c1)NC(=O)c1nc(Cl)c(N)nc1N 0.175 h
COc1ccccc1N1CCN(CCCCNS(=O)(=O)c2cccc3c(N(C)C)cccc23)CC1 0.125 h
O=C(O)CCC(NC(=O)c1ccccc1C(=O)O)C(=O)O (centres undefined) -0.08 h
CNC(=O)[C@H]1O[C@@H](n2cnc3c(N)ncnc32)C(O)[C@H]1O (some centres undefined) 0.045 h
CCCNC[C@H](O)COc1ccccc1C(=O)CCc1ccccc1 0.08 h
CCNC(=O)C1OC(n2cnc3c(NCc4ccccc4)ncnc32)C(O)C1O (centres undefined) 0.1 h
COc1cc2c(cc1OC)[C@@H](c1ccccc1)CN(C)CC2 0 h
COc1ccc(CCNC[C@@H](O)c2ccc(O)cc2)cc1OC 0.05 h
Cc1ccc(C(=O)O[C@H](C(=O)O)[C@H](OC(=O)c2ccc(C)cc2)C(=O)O)cc1 (tested in a mixture with another compound) -0.105 h
OC[C@H]1O[C@@H](n2cnc3c(NCCc4ccccc4)ncnc32)C(O)[C@H]1O (some centres undefined) 0.19 h
N[C@H](CCC(=O)NCS(=O)(=O)O)C(=O)O 0.005 h
CC(C)[C@@H](CO)Nc1nc(Nc2cccc(Cl)c2)c2ncn(C(C)C)c2n1 -0.115 h
CC(N)=NCCC[C@H](N)C(=O)O 0.025 h
CN1C2CCC1CC(NC(=O)c1nn(C)c3ccccc13)C2 (centres undefined) 0.265 h
CCCn1c(=O)c2[nH]c(-c3ccc(OCC(=O)Nc4ccc(C#N)cc4)cc3)nc2n(CCC)c1=O 0.13 h
CN1CCc2c(cc(O)c(O)c2Cl)C(c2cccc(Cl)c2)C1 (centres undefined) 0.165 h
Nc1ncnc2c1ncn2[C@@H]1O[C@H](C(=O)NC2CC2)[C@H](O)C1O (some centres undefined) -0.165 h
Cc1cc(C)c(NC(=O)C[C@H](CC(=O)O)c2cccc3ccccc23)c(C(=O)N2CCC3(CCCC3)CC2)c1 0.275 h
C/C=C1\C(=O)CC2C3CCC4=CC(=O)CC[C@]4(C)C3CC[C@]12C (some centres undefined) 0.03 h
COc1cc2nc(N3CC=[N+](C(=O)c4ccco4)CC3)nc(N)c2cc1OC 0.01 h
CC1(NCC(O)COc2cccc3[nH]ccc23)CCC(C(C)(C)NC(=O)CBr)CC1 (centres undefined) -0.095 h
COc1cc(C(O)CO)ccc1O (centres undefined) (tested in a mixture with another compound) 0.16 h
C[N+](C)(C)CCC(=O)c1cccc2ccccc12 -0.475 h
CCCCCCCCCCCCC/C=C/C(O)C(N)CO (centres undefined) 0.015 h
N=C1Sc2ccccc2C2=NCCCN12 -0.035 h
CC(C)[C@@H]1NC(=O)[C@H](CCCCN)NC(=O)[C@@H](Cc2c[nH]c3ccccc23)NC(=O)[C@H](Cc2ccc(O)cc2)NC(=O)[C@H](C)N(C)C(=O)[C@H](Cc2ccccc2)NC1=O -0.2 h
COc1ccc2c(c1)c(CC(=O)O)c(C)n2Cc1ccc(F)cc1 -0.005 h
